Measured values taken from PubChem BioAssay AID492998 (Southern Research Specialized Biocontainment Screening …, 2010).
The whole screen tested about 2,300 compounds, of which about 550 (24%) were called active. The rule behind the calls is not given here. These entries were drawn from the full list. Entries with a potency or affinity are not part of this list.

Assay: Vero E6 cell cytotoxicity, dose response, cytotoxicity control for non-replicating M. tuberculosis project, secondary assay (AID 492998)
Settings: series mostly up to 20 µM

Q: For `O=c1oc2ccccc2c2c1nnn2CCO`, which outcome is on record?
A: inactive

Q: With `CCC(C)c1ccc(O)c(/C=N/O)c1` (configuration not stated) as the compound, how does the outcome read?
A: inactive

Q: With `COc1ccc2c3c(cccc13)OCC2=O` as the compound, how does the outcome read?
A: inactive

Q: With `COc1ccc(NC(=O)c2ccc(COCC(F)(F)C(F)F)cc2)cc1` as the compound, how does the outcome read?
A: inactive

Q: For `O=C(NCCC1CCCC1)c1cccs1`, which outcome is on record?
A: inactive

Q: Which outcome does the source give for `O=C1CC(N2CCN(Cc3ccccc3)CC2)C(=O)N1CCc1ccccc1` (configuration not stated) here?
A: inactive

Q: Which outcome does the source give for `NC(=O)N/N=C\c1cc(Br)ccc1O` here?
A: inactive

Q: Which outcome does the source give for `CCCOc1ccc(CCC(=O)N/N=C/c2ccc([N+](=O)[O-])o2)cc1` here?
A: inactive

Q: With `O=C(N/N=C/c1cccc2cccnc12)c1ccccc1O` as the compound, how does the outcome read?
A: inactive

Q: Which outcome does the source give for `COCCNC(=O)CC(=O)N/N=C/c1cccc(C(=O)OC)c1` here?
A: inactive

Q: Which outcome does the source give for `COC(=O)COc1ccc2c(-c3ccc(OC)cc3)cc(=O)oc2c1` here?
A: inactive

Q: For `Cc1cccc(C)c1N1C(=O)CC(N2CCSCC2)C1=O` (configuration not stated), which outcome is on record?
A: inactive

Q: With `Cc1ccc(C(=O)OCC(=O)N2CCCCCC2)c(O)c1` as the compound, how does the outcome read?
A: inactive

Q: With `Cc1ccc(CCC(=O)Nc2ccc([N+](=O)[O-])cc2)o1` as the compound, how does the outcome read?
A: inactive

Q: For `CN(C)c1ccc(NC(=O)COC(=O)c2cc(Cl)ccc2[N+](=O)[O-])cc1`, which outcome is on record?
A: inactive

Q: Which outcome does the source give for `CC[n+]1c(/C=C(\C)Nc2ccccc2)sc2ccccc21` here?
A: inactive

Q: Which outcome does the source give for `CC(C)(C)c1cc(CN2CCN(CCO)CC2)cc(C(C)(C)C)c1O` here?
A: inactive

Q: Which outcome does the source give for `COc1ccc(-c2noc(CCC(=O)Nc3cccc(C)c3)n2)cc1` here?
A: inactive

Q: Which outcome does the source give for `Cc1ccc2c(CC(=O)OCC(=O)Nc3ccc(Cl)cn3)coc2c1` here?
A: inactive

Q: For `CC(C)OC(=O)COc1ccc(-c2ccccc2)cc1`, which outcome is on record?
A: inactive

Q: For `OC(CNCCc1ccc(C(F)(F)F)cc1)COc1ccc2ccccc2c1` (configuration not stated), which outcome is on record?
A: inactive

Q: For `Cc1noc(C)c1COc1ccc(C(=O)Nc2ccccn2)cc1`, which outcome is on record?
A: inactive

Q: Which outcome does the source give for `N#Cc1nc(-c2ccc(OCc3ccccc3)cc2)oc1NCCCn1ccnc1` here?
A: inactive

Q: Which outcome does the source give for `CC1=NN(C(=O)c2ccc(Cn3nc(C)c(Br)c3C)cc2)C(O)(C(F)(F)F)C1` (configuration not stated) here?
A: inactive

Q: With `CC1=NN(C(=O)c2csc(C)c2)C(O)(C(F)(F)F)C1` (configuration not stated) as the compound, how does the outcome read?
A: inactive

Q: Which outcome does the source give for `O=C(c1ccccc1[N+](=O)[O-])N1N=C(c2ccccc2)CC1(O)C(F)(F)F` (configuration not stated) here?
A: inactive

Q: Which outcome does the source give for `CC1=NN(C(=O)c2csc(C(C)C)c2)C(O)(C(F)(F)F)C1` (configuration not stated) here?
A: inactive

Q: For `CC(=O)N(c1nnc(-c2ccc(C)cc2)s1)C1CCCC1`, which outcome is on record?
A: inactive

Q: With `COc1ccc(-c2nnn(Cc3ccccc3)n2)cc1` as the compound, how does the outcome read?
A: inactive

Q: With `Cc1nnc(N/N=C/c2ccc(-c3ccc(Br)cc3)o2)n1N` as the compound, how does the outcome read?
A: inactive

Q: Which outcome does the source give for `O=C(OCC(=O)N1CCC(c2ccccc2)=N1)c1ccc([N+](=O)[O-])s1` here?
A: inactive

Q: Which outcome does the source give for `O=C(NCCCN1CCOCC1)c1ccc(CSc2ccc(Cl)cc2)cc1` here?
A: inactive

Q: For `O=C(OCn1nnc2ccccc2c1=O)c1ccc(Br)o1`, which outcome is on record?
A: inactive

Q: Which outcome does the source give for `COc1cccc(C(=O)OCn2nnc3ccccc3c2=O)c1OC` here?
A: inactive

Q: With `C=CCOc1ccc(CNCCO)cc1OCC` as the compound, how does the outcome read?
A: inactive

Q: Which outcome does the source give for `CCc1cc(OCCCCNCc2ccccc2)ccc1Cl` here?
A: inactive

Q: For `CCCn1nnnc1NCc1ccc(CC)cc1`, which outcome is on record?
A: inactive

Q: For `O=C(CCCSc1nc2ccccc2s1)NCc1ccco1`, which outcome is on record?
A: inactive

Q: With `CC(C)CCC1=NN(C(=O)c2ccco2)C(O)(C(F)(F)F)C1` (configuration not stated) as the compound, how does the outcome read?
A: inactive

Q: With `O=C1CC(=O)CC(c2ccccc2)C1` as the compound, how does the outcome read?
A: inactive

Q: With `Cc1cccc(N2CCN(Cc3ccc([N+](=O)[O-])o3)CC2)c1C` as the compound, how does the outcome read?
A: inactive

Q: For `NC1=NC[C@H](Cc2ccccc2)N1CCCCC1CCCCC1`, which outcome is on record?
A: inactive

Q: For `CCCC(=O)N1CCC(Cc2ccccc2)CC1`, which outcome is on record?
A: inactive

Q: With `CCc1ccc(N2CCN(CCNC(=O)Nc3ccc(OC)cc3)CC2)cc1` as the compound, how does the outcome read?
A: inactive

Q: For `COc1ccc(-c2cc(C(F)(F)F)nc(S(C)(=O)=O)n2)cc1`, which outcome is on record?
A: inactive

Q: Which outcome does the source give for `O=C(Oc1c(-c2ccco2)oc2ccccc2c1=O)c1cccnc1` here?
A: inactive

Q: With `CC(=O)Oc1c(-c2ccco2)oc2ccccc2c1=O` as the compound, how does the outcome read?
A: inactive

Q: With `Cc1ccc2c(C)ccc(O)c2n1` as the compound, how does the outcome read?
A: inactive

Q: With `Cc1cccc(NCc2nnc(-c3ccccc3)o2)c1C` as the compound, how does the outcome read?
A: inactive

Q: With `CC(C)(C)C(=O)COc1ccccc1[N+](=O)[O-]` as the compound, how does the outcome read?
A: inactive

Q: Which outcome does the source give for `CCOc1ccc(C(=O)Nc2nnc(C3=COCCO3)o2)cc1` here?
A: inactive

Q: For `O=C(Nc1nnc(-c2ccc3c(c2)CCCC3)o1)c1c(F)cccc1F`, which outcome is on record?
A: inactive

Q: For `Cc1cccc(C(=O)Nc2nnc(-c3cccnc3)o2)c1`, which outcome is on record?
A: inactive

Q: For `CCS(=O)(=O)c1ncc(Cl)c(C(=O)Nc2ccc(S(=O)(=O)N(C)c3ccccc3)cc2)n1`, which outcome is on record?
A: inactive

Q: With `CCOc1ccccc1C(=O)OCC(=O)Nc1nnc(-c2ccccc2)o1` as the compound, how does the outcome read?
A: inactive

Q: Which outcome does the source give for `CCCCNC(=O)Nc1nnc(-c2ccc(OCC)cc2)o1` here?
A: inactive

Q: Which outcome does the source give for `COc1cccc(C(=O)OCC(=O)Nc2nnc(-c3ccccc3)o2)c1` here?
A: inactive

Q: For `c1ccc(-c2nnc(SCc3cn4ccsc4n3)o2)cc1`, which outcome is on record?
A: inactive

Q: For `CCS(=O)(=O)c1ncc(Cl)c(C(=O)Nc2ccc(C)cc2)n1`, which outcome is on record?
A: inactive

Q: With `CCCCn1c(N)c(-c2nc3ccccc3o2)c2c([N+](=O)[O-])nn(CC)c(=O)c21` as the compound, how does the outcome read?
A: inactive

Q: With `CCOC(=O)c1sc(NC(=O)CCN2CC(C)OC(C)C2)c(C(=O)OCC)c1C` (configuration not stated) as the compound, how does the outcome read?
A: inactive

Q: With `CCCNC(=O)NC(=O)COc1ccc(-c2ccc(C#N)cc2)cc1` as the compound, how does the outcome read?
A: inactive

Q: Which outcome does the source give for `Cc1ccc(NCCC(=O)c2cccs2)cc1Cl` here?
A: inactive

Q: For `Cc1ccc(Sc2ncccc2N)cc1`, which outcome is on record?
A: inactive

Q: For `Oc1ccccc1CN1CCCC(N2CCN(c3cccc(C(F)(F)F)c3)CC2)C1` (configuration not stated), which outcome is on record?
A: inactive

Q: For `CC(/C=C\C=C\c1ccccc1)=N\NC(=O)c1cncc(Br)c1`, which outcome is on record?
A: inactive

Q: Which outcome does the source give for `Cc1ccnc(NC(=O)CCc2c[nH]c3ccccc23)c1` here?
A: inactive

Q: For `COc1ccc2oc(=O)c(/C(C)=N/NC(=O)c3ccncc3)cc2c1`, which outcome is on record?
A: inactive

Q: For `C/C(=N\Nc1cccc2cccnc12)c1ccccn1`, which outcome is on record?
A: inactive

Q: With `CC(C)c1ccc(/C=N/NC(=O)c2ccccn2)cc1` as the compound, how does the outcome read?
A: inactive

Q: For `O=C(CCc1c[nH]c2ccccc12)Nc1ncccc1O`, which outcome is on record?
A: inactive

Q: For `COc1cc(/C=N/NC(=O)c2ccccn2)ccc1OC(=O)c1cccs1`, which outcome is on record?
A: inactive

Q: With `C/C(=N\Nc1ccc(Cl)cc1)c1ccccn1` as the compound, how does the outcome read?
A: inactive

Q: Which outcome does the source give for `CCCn1nnnc1NC(=O)COc1ccc(Br)cc1` here?
A: inactive

Q: With `Cc1ccccc1-n1c(C)cc(/C=N/NC(=O)c2ccncc2)c1C` as the compound, how does the outcome read?
A: inactive

Q: For `O=[N+]([O-])c1ncccc1Oc1nc(-c2cccnc2)nc2ccccc12`, which outcome is on record?
A: inactive

Q: Which outcome does the source give for `Clc1ccccc1OCc1nnc(-c2ccccc2)o1` here?
A: inactive
